CYP2C19 inhib = blockers of cytochrome P450 2C19 activity – biochemical, luminescence, ADME assay, primary screen; inhibition, % at 5 µM; AID 778, 2007; CYP2C19 Supersomes, luciferin-H EGE luminescence, 30 min; P33261; actives 21% (n = 96,000);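 active = CYP2C19 inhibition above a set limit at 5 µM in the primary screen, cut at about 50% in these data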;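 note: plate controls were negative control wells for no effect and 2.5 mM tranylcypromine positive control for full effect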
CYP2C9 inh = blockers of cytochrome P450 2C9 activity – biochemical, luminescence, ADME assay, primary screen. P11712. inhibition, % at 5 µM. CYP2C9 Supersomes, luciferin-H conversion. actives 20% (n = 96,000);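 active = blocking of liver enzyme CYP2C9 beyond about 50% at 5 µM, limit read from the data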
D1 mod = D1 CRE-luciferase signal change, two-sided – cell-based, HEK293 D1, dopamine EC30, D1 allosteric modulator project, primary screen. dopamine EC30 potentiation; actives deviate in either direction. B-score at 10 µM. actives 5.9% (n = 58,000). AID 641, 2007;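 active = luminescence count or its row- and column-corrected plate score outside the 99.7% band of the plate's sample wells, on either side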
Target sequence (P21728 whole entry, looked up): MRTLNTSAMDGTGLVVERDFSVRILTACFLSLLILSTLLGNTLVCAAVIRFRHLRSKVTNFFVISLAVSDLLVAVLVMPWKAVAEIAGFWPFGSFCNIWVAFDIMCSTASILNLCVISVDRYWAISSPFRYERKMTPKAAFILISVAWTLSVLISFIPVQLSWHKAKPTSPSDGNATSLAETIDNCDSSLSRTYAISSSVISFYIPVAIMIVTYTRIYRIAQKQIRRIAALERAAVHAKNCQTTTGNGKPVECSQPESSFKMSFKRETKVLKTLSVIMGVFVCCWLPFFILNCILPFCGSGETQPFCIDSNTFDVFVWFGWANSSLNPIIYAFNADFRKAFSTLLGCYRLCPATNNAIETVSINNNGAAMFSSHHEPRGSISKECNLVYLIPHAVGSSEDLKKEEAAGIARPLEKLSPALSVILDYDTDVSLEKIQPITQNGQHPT
CYP2C19 act = human CYP2C19 activators, primary screen, biochemical, luminescence | Cytochrome P450 2C19 (Homo sapiens), P33261 | recombinant CYP2C19, luciferin-H EGE luminescence; stronger effect = higher value; 0 = fully inhibited enzyme, 1 = untreated enzyme | activation factor at 5 µM | 96,000 tested, under 10 active | AID 1025, 2008;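 active = activation factor of at least 2 at 5 µM in the primary screen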;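 note: 0 = wells with 2.5 mM tranylcypromine and 1 = vehicle-only wells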
CYP2C9 activ = human CYP2C9 activators, primary screen, biochemical, luminescence | Cytochrome P450 2C9 (Homo sapiens), P11712 | recombinant CYP2C9, luciferin-H conversion; stronger effect = higher value; factor 1 = untreated enzyme, 0 = blocked | activation factor at 5 µM | actives 1.4% (n = 96,000);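 active = activation factor of 2 or more for CYP2C9 at a 5 µM dose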;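 note: 0 = sulfaphenazole-blocked wells and 1 = vehicle-only wells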
hDAT+cocaine = changed hDAT dopamine uptake under cocaine IC80, either direction, primary screen, cocaine antagonist project, cell-based, LLC-PK1 hDAT, [14C]-dopamine uptake, MLSMR | LLC-PK1 hDAT cells, [14C]-dopamine uptake with cocaine IC80; actives deviate in either direction | AID 449768, 2010 | Sodium-dependent dopamine transporter (Homo sapiens), Q01959 | actives 1.3% (n = 110,000) | B-score at 10 µM;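 active = Z score or B-score, a plate-position-corrected score, falls beyond the plate's 99.7% confidence bounds, in either direction; inactive = both scores lie inside the 99.7% bounds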;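 note: scored against the spread of the other compound wells on the same plate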
An asterisk follows results filed as active. In the library only some 28% were active in any assay of this set; here they are far more common.

`O=C(c1cccc(S(=O)(=O)N2CCCC2)c1)c1nnc(-c2ccncc2)o1` gave CYP2C19 inhib 78*, CYP2C9 inh 90*, D1 mod 0.94, CYP2C19 act 0.2, CYP2C9 activ 0.1 and hDAT+cocaine 1.1.
For CCOc1ccc(C2C(C(=O)c3cccs3)=C(O)C(=O)N2CCCn2ccnc2)cc1 (stereo not given) the results were CYP2C19 inhib 16, CYP2C9 inh 73*, CYP2C19 act 0.8 and CYP2C9 activ 0.3.
O=C(Cn1c(=O)oc2ccccc21)NC(=O)NCc1ccco1 was read as CYP2C19 inhib 65*, CYP2C9 inh 29, D1 mod 1.3, CYP2C19 act 0.3, CYP2C9 activ 0.7 and hDAT+cocaine -1.1.
`COc1ccc(CCNc2ccc(C(CC(N)=O)NC(=O)Cc3ccc(Br)cc3)cc2[N+](=O)[O-])cc1` (stereo not given) gave hDAT+cocaine 0.044.
For CCn1c(=O)cc(OCC(=O)Nc2cc(C)ccn2)c2ccccc21 the results were D1 mod 0.98 and hDAT+cocaine -1.5.
For CCc1ccc(C2=NN(S(C)(=O)=O)C(c3cccs3)C2)cc1 (stereo not given) the results were CYP2C19 inhib 56*, CYP2C9 inh 41, CYP2C19 act 0.4, CYP2C9 activ 0.6 and hDAT+cocaine 1.
`CN(C)S(=O)(=O)c1cccc(C(=O)N(Cc2ccc(F)cc2)Cc2ccco2)c1` gave CYP2C19 inhib 6, CYP2C9 inh 51*, D1 mod -1.2, CYP2C19 act 0.9, CYP2C9 activ 0.5 and hDAT+cocaine -1.
O=C(CSc1nn(-c2ccc(Cl)cc2)c(=S)s1)N1CCN(C(=O)c2ccco2)CC1 was read as CYP2C19 inhib 16, CYP2C9 inh 35, D1 mod -0.76, CYP2C19 act 0.8, CYP2C9 activ 0.6 and hDAT+cocaine -0.25.
C=C1CCN([C@@H](Cc2ccccc2)C(=O)NCCC(C)C)S(=O)(=O)c2ccccc21 was read as hDAT+cocaine -0.09.
`Cc1ccccc1Nc1nnc(SCc2cc(=O)n3ccsc3n2)s1` gave CYP2C19 inhib 12, CYP2C9 inh 20, CYP2C19 act 0.9, CYP2C9 activ 0.8 and hDAT+cocaine 0.64.
Screening COc1cccc(Nc2nnc(SCc3cc([N+](=O)[O-])cc4c3OCOC4)s2)c1 returned CYP2C19 inhib 82*, CYP2C9 inh 12, CYP2C19 act 0.2, CYP2C9 activ 0.9 and hDAT+cocaine -3.4*.
Screening CCC(c1nnnn1Cc1ccc2c(c1)OCO2)N1CCN(c2ccccc2)CC1 (stereo not given) returned CYP2C19 inhib 68*, CYP2C9 inh 81*, D1 mod -0.7, CYP2C19 act 0.3, CYP2C9 activ 0.2 and hDAT+cocaine 0.34.
CC1=C(C(=O)OC2CCCC2)C(c2ccc(C)o2)C2=C(CC(c3cccs3)CC2=O)N1 (stereo not given) was read as CYP2C19 inhib 14, CYP2C9 inh 72*, D1 mod 0.24, CYP2C19 act 0.9, CYP2C9 activ 0.3 and hDAT+cocaine 0.37.
`COCCN=C1Sc2nc3c(C)cccc3cc2CN1Cc1ccco1` gave CYP2C19 inhib 30, CYP2C9 inh 57*, CYP2C19 act 0.7, CYP2C9 activ 0.4 and hDAT+cocaine -1.1.
For CC(C)(C)Cc1nc(-c2ccc(Cl)cc2)no1 the results were CYP2C19 inhib -11, CYP2C9 inh -11, CYP2C19 act 1.1, CYP2C9 activ 1.1 and hDAT+cocaine 0.23.
CN(C)S(=O)(=O)c1cccc(C(=O)OCC(=O)Nc2sccc2C#N)c1 was read as CYP2C19 inhib 0, CYP2C9 inh 23, CYP2C19 act 1, CYP2C9 activ 0.8 and hDAT+cocaine 0.48.
For CCC(=NCc1ccco1)c1c(C(F)(F)F)[nH]n(-c2nc3ccccc3s2)c1=O the results were CYP2C19 inhib 64*, CYP2C9 inh 70*, CYP2C19 act 0.4, CYP2C9 activ 0.3 and hDAT+cocaine 0.73.
Screening CC1(C)OC(=O)C(=CNC(Cc2c[nH]c3ccccc23)C(=O)O)C(=O)O1 (stereo not given) returned CYP2C19 inhib 9, CYP2C9 inh 13, D1 mod 0.29, CYP2C19 act 0.9, CYP2C9 activ 0.9 and hDAT+cocaine 0.32.
CCOC(=O)c1ccc(NC(=O)CCc2nc(-c3ccc(Cl)cc3)no2)cc1 was read as CYP2C19 inhib -10, CYP2C9 inh 8, D1 mod 0.2, CYP2C19 act 1.1, CYP2C9 activ 0.9 and hDAT+cocaine 0.11.
`Cn1c(=O)c2c(nc(NC3CCCCC3)n2CC(=O)C23CC4CC(CC(C4)C2)C3)n(C)c1=O` gave D1 mod -0.017 and hDAT+cocaine -0.49.
O=C(c1ccc2c(c1)OCO2)N1CCCC1 was read as CYP2C19 inhib -6, CYP2C9 inh -4, CYP2C19 act 1.1, CYP2C9 activ 1 and hDAT+cocaine -0.67.
NC(=O)C1CCN(C(c2ccccc2Cl)c2nnnn2Cc2ccc3c(c2)OCO3)CC1 (stereo not given) was read as CYP2C19 inhib 81*, CYP2C9 inh 68*, D1 mod 0.58, CYP2C19 act 0.2, CYP2C9 activ 0.3 and hDAT+cocaine -1.4.
Screening O=C(O)C1CCCCC1C(=O)Nc1cccc(Cl)c1Cl (stereo not given) returned CYP2C19 inhib 9, CYP2C9 inh 5, CYP2C19 act 0.9, CYP2C9 activ 1 and hDAT+cocaine -0.0074.
Cc1ccc(S(=O)(=O)N2CCCN(S(=O)(=O)c3ccc(C)cc3)CC2)cc1 was read as CYP2C19 inhib 8, CYP2C9 inh -66, D1 mod -0.94, CYP2C19 act 0.9, CYP2C9 activ 1.7 and hDAT+cocaine -1.
For CCc1nc(SCC(=O)Nc2sc(C)c(C)c2C(=O)OC)c2ccccc2n1 the results were CYP2C19 inhib 14, CYP2C9 inh 54*, CYP2C19 act 0.9, CYP2C9 activ 0.5 and hDAT+cocaine 0.066.
`O=C(COc1ccc(S(=O)(=O)N2CCCC2)cc1Cl)NC1CCCC1` gave CYP2C19 inhib 4, CYP2C9 inh 48, CYP2C19 act 1, CYP2C9 activ 0.5 and hDAT+cocaine 1.5.
For Cc1ccc(Cl)cc1N1CCN(C(=O)C2CCN(S(=O)(=O)c3cccnc3)CC2)CC1 the results were CYP2C19 inhib 61*, CYP2C9 inh 55*, CYP2C19 act 0.4, CYP2C9 activ 0.5 and hDAT+cocaine 1.4.

Screens (PubChem)
